# Columns and labels:
# [1] = tested on: T1, YSK4
# T1 construct: gene MAP3K19
# [2] = tested on: AAK1; details: concentration: 1 μM, replicates: in singlicate; n = 1
# [3] = tested on: ABL1-nonphosphorylated; details: concentration: 1 μM, replicates: in singlicate; n = 1
# [4] = tested on: ABL1-phosphorylated; details: concentration: 1 μM, replicates: in singlicate; n = 1
# [5] = tested on: ABL2; details: concentration: 1 μM, replicates: in singlicate; n = 1
# [6] = tested on: T2, VPS34
# T2 construct: gene PIK3C3
# [7] = tested on: WNK4
# [8] = tested on: T3, p38-alpha
# T3 construct: gene MAPK14
# [9] = tested on: TXK
# [10] = tested on: ZAK
# [11] = tested on: TYK2(JH2domain-pseudokinase)
# [12] = tested on: TYK2(JH1domain-catalytic)
# [13] = tested on: T4, p38-gamma
# T4 construct: gene MAPK12
# [14] = tested on: ULK3
# [15] = tested on: TYRO3
# [16] = tested on: T5, YES
# T5 construct: gene YES1
# [17] = tested on: TNNI3K
# 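Wherever %Inh is given: KINOMEscan kinase panel screen.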
# 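Wherever Kd is given: kd values determined as follow-up on hits from a single-replicate KINOMEscan panel screen.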
compound,measurement,setting,value
O=C(Nc1n[nH]c2nc(-c3ccccc3)c(Br)cc12)C1CC1 [SB-708998],Kd,[1],640 nM
same,%Inh,[2],8%
same,%Inh,[3],43%
same,%Inh,[4],11%
same,%Inh,[5],2%
Nc1nccc2scc(-c3ccc4c(c3)CCN4C(=O)Cc3ccccc3)c12 [GSK2576924],%Inh,[2],8%
same,%Inh,[3],0%
same,%Inh,[4],0%
same,%Inh,[5],1%
Cc1nn2c(=O)cc(N3CCOCC3)nc2n1Cc1cccc(Cl)c1Cl [GSK2342769],Kd,[6],0.43 nM
same,%Inh,[2],14%
same,%Inh,[3],0%
same,%Inh,[4],0%
same,%Inh,[5],9%
COC(=O)c1c(-c2ccccc2)c2cc(C)ccc2c(=O)n1Cc1ccccc1,%Inh,[2],1%
same,%Inh,[3],53%
same,%Inh,[4],0%
same,%Inh,[5],6%
COC(=O)c1c(-c2ccccc2)c2cc(Br)ccc2c(=O)n1Cc1ccc(S(C)(=O)=O)cc1,%Inh,[2],27%
same,%Inh,[3],25%
same,%Inh,[4],9%
same,%Inh,[5],32%
CCS(=O)c1ccc(-c2coc3ccc(-c4nnc(C)o4)cc23)cc1 (centres unmarked),%Inh,[2],0%
same,%Inh,[3],27%
same,%Inh,[4],0%
same,%Inh,[5],0%
OCCCNc1nccc(-c2c(-c3cccc(C(F)(F)F)c3)nn3cc(C(F)(F)F)ccc23)n1 [GW630813],Kd,[7],> 10000 nM
same,Kd,[8],1300 nM
same,%Inh,[2],0%
same,%Inh,[3],0%
same,%Inh,[4],0%
same,%Inh,[5],0%
CCC(=O)c1c(-c2ccccc2)c2cc(Cl)ccc2c(=O)n1Cc1cc(C(=O)NC2CC2)n(C)n1,%Inh,[2],20%
same,%Inh,[3],20%
same,%Inh,[4],0%
same,%Inh,[5],9%
O=C(NCCNc1ccnc(Nc2ccc(F)cc2)n1)Nc1ccc2c(c1)OCO2 [GSK1379882],Kd,[9],> 10000 nM
same,Kd,[10],> 10000 nM
same,%Inh,[2],20%
same,%Inh,[3],0%
same,%Inh,[4],0%
same,%Inh,[5],0%
Cc1nc(N(C)[C@H]2CN(C(=O)CC#N)CC[C@H]2C)c2cc[nH]c2n1,%Inh,[2],0%
same,%Inh,[3],1%
same,%Inh,[4],2%
same,%Inh,[5],1%
Nc1n[nH]c2ncc(-c3ccccc3)cc12 [SB-517081],Kd,[11],950 nM
same,%Inh,[2],36%
same,%Inh,[3],0%
same,%Inh,[4],18%
same,%Inh,[5],17%
O=C(Nc1n[nH]c2cc(-c3ccccc3F)ccc12)C1CC1 [SB-733371],Kd,[1],200 nM
same,%Inh,[2],9%
same,%Inh,[3],46%
same,%Inh,[4],21%
same,%Inh,[5],9%
CCC(=O)c1c(-c2ccccc2)c2cc(Cl)ccc2c(=O)n1Cc1cc(S(C)(=O)=O)n(CC(F)F)n1,%Inh,[2],0%
same,%Inh,[3],23%
same,%Inh,[4],2%
same,%Inh,[5],0%
COc1cccc(-n2cnc3c(N)ncnc32)c1 [SKF-97416],Kd,[12],> 10000 nM
same,%Inh,[2],0%
same,%Inh,[3],56%
same,%Inh,[4],46%
same,%Inh,[5],8%
COc1cc2ncn(-c3cc(OCc4ccc(S(C)(=O)=O)cc4)c(C(N)=O)s3)c2cc1OC [GW869979],%Inh,[2],0%
same,%Inh,[3],0%
same,%Inh,[4],13%
same,%Inh,[5],14%
COc1ccc(CNC(=O)NC2CCN(c3ccnc(Nc4ccc(F)cc4)n3)C2)cc1 (centres unmarked) [GSK1379706],%Inh,[2],32%
same,%Inh,[3],0%
same,%Inh,[4],0%
same,%Inh,[5],2%
CCCNC(=O)Nc1ccc(Oc2ncnc3ccn(C)c23)cc1,%Inh,[2],13%
same,%Inh,[3],30%
same,%Inh,[4],6%
same,%Inh,[5],4%
COc1ccc(-c2cc3c(C)nc(N)nc3n([C@H]3CC[C@H](O)CC3)c2=O)cn1,Kd,[13],> 10000 nM
same,%Inh,[2],0%
same,%Inh,[3],0%
same,%Inh,[4],0%
same,%Inh,[5],0%
COc1ccc(-c2coc3ccc(-c4nnc(SCc5cccc(C#N)c5)o4)cc23)cc1,Kd,[14],> 10000 nM
same,%Inh,[2],0%
same,%Inh,[3],23%
same,%Inh,[4],0%
same,%Inh,[5],0%
Cn1c(=O)c(F)c(Nc2ccc(I)cc2F)c2c(=O)n(OC[C@H](O)CO)cnc21,%Inh,[2],10%
same,%Inh,[3],54%
same,%Inh,[4],41%
same,%Inh,[5],3%
Cc1ccccc1COc1cc(-n2cnc3cc(Cl)ccc32)sc1C(N)=O [GW813349],Kd,[6],> 10000 nM
same,%Inh,[2],2%
same,%Inh,[3],9%
same,%Inh,[4],14%
same,%Inh,[5],13%
CCn1c(-c2nonc2N)nc2ccccc21 [SB-693162/GW549034],Kd,[1],10 nM
same,%Inh,[2],29%
same,%Inh,[3],53%
same,%Inh,[4],27%
same,%Inh,[5],0%
COc1cc(OC)cc(-c2cc3cnc(N)nc3nc2NC(=O)NC(C)(C)C)c1,Kd,[15],> 10000 nM
same,Kd,[16],> 10000 nM
same,%Inh,[2],15%
same,%Inh,[3],39%
same,%Inh,[4],0%
same,%Inh,[5],0%
Nc1ncnc2c1ncn2-c1cccc(F)c1 [SKF-97560],Kd,[17],> 10000 nM
same,%Inh,[2],0%
same,%Inh,[3],9%
same,%Inh,[4],14%
same,%Inh,[5],8%
Cl.c1ccc(Cn2cnc3cc(Nc4ncnc5ccccc45)ccc32)cc1 [GW272142],%Inh,[2],5%
same,%Inh,[3],0%
same,%Inh,[4],0%
same,%Inh,[5],9%

# From PMC5540273 (PLoS ONE, 2017)
